Bioassay records as filed in PubChem.
Sampled rows, rich in hits. Any-hit rate of the full collection: about 3.5%.
Pf apPOL block: Pf-apPOL inhibitors, biochemical, fluorescence; Plasmodium falciparum apicoplast DNA polymerase (apPOL); 210,000 compounds, 0.25% hits; AID 1794808, 2022; inhibition, % at 10 µM; Recombinant Pf-apPOL, molecular beacon fluorescence, 1.5 h
mHTT-CaM PPI inh: mutant huntingtin-calmodulin interaction inhibitors – biochemical, AlphaScreen, primary screen | inhibition, % at 15 µM | AID 1671202, 2021 | AlphaScreen His-mHTT/GST-CaM binding, luminescence | 190,000 compounds, 3.6% hits | P42858
Large screens that a line does not name were inactive; ! = a repeat was not active. No stated cut-off is given here; in the data, active means inhibition above about 50%; inactive means the rest.

CCOc1cc(C(c2c(O)c3ccccc3oc2=O)c2c(O)c3ccccc3oc2=O)ccc1O	mHTT-CaM PPI inh 84
CCn1cc(C(=O)Nc2ccc(C)cc2C)c2cccnc21	none
CC1N=C(c2ccccc2)c2ccccc2N(CC(=O)Nc2ccc(F)cc2Cl)C1=O (configuration not stated)	none
NCCc1c[nH]c2ccc(OCc3ccccc3)cc12	mHTT-CaM PPI inh 80!
O=c1oc2ccccc2c(O)c1C(c1cccnc1)c1c(O)c2ccccc2oc1=O	none
Fc1ccc2c(c1)[C@@H]1C=CC[C@@H]1[C@H](c1cccnc1)N2	none (no result: Pf apPOL block)
O=C1c2ccccc2C(=O)c2ccccc21	none (no result: mHTT-CaM PPI inh)
CC(C)C(=O)NCC12CNCC1CCN(C)C2 (configuration not stated)	none
Cc1ccc(-n2cccc2C=C2C(=O)NC(=O)NC2=O)cc1Cl	mHTT-CaM PPI inh 80
CN1C(=O)C(=Cc2cccn2-c2ccc(S(N)(=O)=O)cc2)C(=O)N(C)C1=O	none
COc1cccc(C=C2Oc3cc(OC(=O)N(C)C)ccc3C2=O)c1	none
O=C1C=CC(=O)c2c(O)cccc21	Pf apPOL block 97 (no result: mHTT-CaM PPI inh)
Fc1cc(C2NCc3ccccc3-n3cccc32)cc(F)c1F (configuration not stated)	none (no result: Pf apPOL block)
Cc1nn(-c2ccccc2)c([Se])c1C=NC1CCCCC1	mHTT-CaM PPI inh 63
Cc1cccc(CC(=O)N2CCCN(C3CCN(Cc4ccc(F)cc4)C3=O)CC2)c1 (configuration not stated)	mHTT-CaM PPI inh 86
CN(C)c1ccc(CN2CCN(c3ccccc3Cl)CC2)cc1	mHTT-CaM PPI inh 53
O=C(O)c1cccc2c1NC(C(=O)O)C1CC(Sc3ccccc3[N+](=O)[O-])C(Cl)C21 (configuration not stated)	mHTT-CaM PPI inh 77
CC1N=C(c2ccccc2)c2ccccc2N(CC(=O)Nc2ccc(F)c(Cl)c2)C1=O (configuration not stated)	mHTT-CaM PPI inh 66
Cn1c(=O)c2c(c3ccccc31)NC(=S)NN=C2	mHTT-CaM PPI inh 97 (no result: Pf apPOL block)
Clc1ccccc1C1CC(c2cccnc2)Nc2ncnn21 (configuration not stated)	none
O=C1C2CCCN2C(c2ccncc2)N1c1ccc(Cl)c(Cl)c1 (configuration not stated)	mHTT-CaM PPI inh 85
c1ccc(Oc2ccc3[nH]cc(CCN4CC4)c3c2)cc1	mHTT-CaM PPI inh 72 (no result: Pf apPOL block)
COc1ccc(CN2CCN(c3ccccc3C)CC2)cc1	none
O=C(c1ccc2c(c1)ncn2-c1ccc(OCc2ccccc2)cc1)N1CCC2(CC1)OCCO2	mHTT-CaM PPI inh 52
COc1ccc(N=Cc2cc3c(cc2O)OC(N)=C(C#N)C3c2ccco2)cc1 (configuration not stated)	mHTT-CaM PPI inh 71
CC(=O)Nc1cccc(OC(NC(=O)Cc2ccccc2)C(Cl)(Cl)Cl)c1 (configuration not stated)	none
CC12CCC3C(CCC4CC(O)CCC43C)C1CC(=Cc1cccs1)C2=O (configuration not stated)	none
CN(C)C(=O)Oc1ccc2c(c1)OC(=Cc1cccnc1)C2=O	none
Cc1cccc(N2CCN(CCc3ccccc3)CC2)c1C	mHTT-CaM PPI inh 100
CN1CCCN(Cc2c[nH]c3ccccc23)CC1	none
COc1cc(Br)cc(CN2CCN(Cc3ccccc3)CC2)c1O	none
O=Cc1nc2ccccc2n1Cc1ccccc1	none
CCCCSc1nc2ccccc2c(=O)n1-c1ccc(C)cc1	none
Nc1cc2nc3ccccc3nc2cc1O	mHTT-CaM PPI inh 100
NCCc1c[nH]c2ccccc12	none (no result: mHTT-CaM PPI inh)
CC12CN3CC(C)(CN(C1)C3c1ccncc1)C2=O (configuration not stated)	none
O=[N+]([O-])c1c(Br)sc(Br)c1[N+](=O)[O-]	mHTT-CaM PPI inh 52 (no result: Pf apPOL block)
CN(c1nc2ccccc2s1)C1CCN(C[C@H](O)COc2ccc(F)c(F)c2)CC1	none (no result: mHTT-CaM PPI inh)
COc1cc(CNCCc2c[nH]c3ccccc23)c([N+](=O)[O-])cc1OC	none
CCCC12CN3CC(C)(CN(C1)C3c1cccnc1)C2=O (configuration not stated)	none
COc1ccc(CC(=O)N2CCC3(C2)C(=O)Nc2ccc(OC)cc23)cc1 (configuration not stated)	none
O=C(Cc1ccccc1)NC(Oc1ccc([N+](=O)[O-])cc1)C(Cl)(Cl)Cl (configuration not stated)	none
CN1C2CCC1CC(N=Cc1ccccc1)C2 (configuration not stated)	none (no result: mHTT-CaM PPI inh)
CC12CCC3C(CCC4CCCCC43C)C1CC(=Cc1ccc([N+](=O)[O-])cc1)C2=O (configuration not stated)	none
O=C1C=CCC2C3CCCN4CCCC(CN12)C34 (configuration not stated)	none (no result: mHTT-CaM PPI inh)
NC(Cc1cc(O)c(O)cc1O)C(=O)O (configuration not stated)	Pf apPOL block 81 (no result: mHTT-CaM PPI inh)
COc1cc(COc2cc(C)cc3oc(=O)c4c(c23)CCC4)cc(OC)c1OC	none
CCC12CN3CC(CC)(CN(C1)C3c1ccccn1)C2O (configuration not stated)	mHTT-CaM PPI inh 100
CCn1cc(C(=O)NCc2ccccc2C)c2cccnc21	none
O=C(Cc1ccccc1F)N1CCCN(C2CCN(CC3CC3)C2=O)CC1 (configuration not stated)	none
Cc1ccc(CC2C(=O)N(C)C(=O)N(C)C2=O)s1	none
C=CCOc1ccc(CC2C(=O)N(C)C(=O)N(C)C2=O)cc1	mHTT-CaM PPI inh 100
COc1ccc2c(c1)C1(CCN(S(=O)(=O)c3cccc(C)c3)C1)C(=O)N2C (configuration not stated)	none
CN(C)C(CN)c1cn(C)c2ccccc12 (configuration not stated)	mHTT-CaM PPI inh 69
O=C1NCCCC12CCCNC2=O	none (no result: Pf apPOL block)
O=C1C2CCCN2C(c2cccnc2)N1c1ccc(Cl)c(Cl)c1 (configuration not stated)	none
CCN(CC)c1ccc(CC2C(=O)N(C)C(=O)N(C)C2=O)cc1	mHTT-CaM PPI inh 57
CN(C)C(=O)Oc1ccc2c(c1)OC(=CC=Cc1ccccc1)C2=O	mHTT-CaM PPI inh 59!
Ic1ccc2c(c1)C1C=CCC1C(c1cccnc1)N2 (configuration not stated)	mHTT-CaM PPI inh 97
NCCc1cc(O)c(O)cc1O	none (no result: Pf apPOL block)
O=[N+]([O-])c1cc2c(cc1CNCCc1c[nH]c3ccccc13)OCO2	mHTT-CaM PPI inh 68
CCCn1cc(C(=O)NCCN(C)C)c2cccnc21	none
CCOc1ccc(-n2c(C(F)(F)F)nc3ccccc3c2=O)cc1	none
O=C(O)C1Cc2cc(C(F)(F)F)ccc2N2CCCCC12 (configuration not stated)	mHTT-CaM PPI inh 50
CC1CN(c2ccc(C(F)(F)F)cc2[N+](=O)[O-])CC(C)N1 (configuration not stated)	none
O=Cc1nc2ccccc2n1Cc1ccc(Cl)cc1Cl	mHTT-CaM PPI inh 95
Clc1cnc(C(Cl)Cl)c(Cl)c1Cl	none
CN(C)c1ccc(CN2CCN(Cc3ccccc3)CC2)cc1	none
Cc1cccc(NC(=O)CN2C(=O)C(C)N=C(c3ccccc3)c3ccccc32)c1C (configuration not stated)	none
CC12CCC3C(CCC4CCCCC43C)C1CC(=Cc1ccccc1Cl)C2=O (configuration not stated)	none
O=C(Cc1ccsc1)N1CCCN(C2CCN(Cc3ccc(F)cc3)C2=O)CC1 (configuration not stated)	none
COc1ccc(-n2cnc3cc(C(=O)N4CCC5(CC4)OCCO5)ccc32)cc1	none
Cc1ccc(N2CCN(CCc3ccccc3)CC2)cc1	none
CC(C)C/C(=N\O)c1cn(C)c2ccccc12	none (no result: Pf apPOL block)
